Measurements taken from PubChem BioAssay (NCATS).
Several values for one entry are separate records, joined by “and”; a condition that tells them apart may be missing. Equal entries are not always repeated. Results filed as inconclusive are left out. Activity calls are given as the source filed them. Unless noted, calls come from the whole dose curve; as a rule, active = well fitted curve in the direction sought with a large enough effect; inconclusive = small, poorly fitted or top-dose-only effect, or another doubt; inactive = no such curve, though single readings can be large; an effect the other way counts as inactive or inconclusive.

Tests used:
[1] = target: T1, Tyrosine-protein phosphatase non-receptor type substrate 1 (Homo sapiens) + Leukocyte surface antigen CD47 (Homo sapiens) (UniProt P78324+Q08722); assay: CD47-SIRPalpha protein protein interaction - LANCE assay qHTS validation (AID 1347057; active = well fitted curve in the direction sought with a large enough effect in the signal ratio, with a control signal flat, not every such curve was filed as active; the % refers to the signal ratio); settings: Recombinant CD47-His / biotin-SIRPalpha, TR-FRET ratio; series mostly up to 38.3 µM
Method in brief: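 Inhibition of soluble CD47/SIRPalpha ectodomain association by titrated compounds, measured as 665/615 nm time-resolved FRET ratio after sequential 30 min room-temperature incubations.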

[2] = target: T1, Tyrosine-protein phosphatase non-receptor type substrate 1 (Homo sapiens) + Leukocyte surface antigen CD47 (Homo sapiens); assay: CD47-SIRPalpha protein protein interaction - HTRF assay qHTS validation (AID 1347058; active = well fitted curve in the direction sought with a large enough effect in the signal ratio, not every such curve was filed as active; the % refers to the signal ratio); settings: TR-FRET HTRF CD47-His / biotin-SIRPalpha binding, ratio 665/615; series mostly up to 38.3 µM
Method in brief: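 Soluble extracellular domains (6His-CD47, Avi-tag-biotinylated SIRPalpha) in PBS pH 7.4 with 0.05% IGEPAL CA-630. Compounds were preincubated 30 min at RT with CD47 and anti-His-Eu, then SIRPalpha and SAV-XL665 were added. TR-FRET 665/615 ratio.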

[3] = target: T1, Tyrosine-protein phosphatase non-receptor type substrate 1 (Homo sapiens) + Leukocyte surface antigen CD47 (Homo sapiens); assay: CD47-SIRPalpha protein protein interaction - Alpha assay qHTS validation (AID 1347059); settings: AlphaScreen CD47-His/biotin-SIRPalpha binding, LOPAC; series mostly up to 38.3 µM;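 note: bead proximity luminescence from CD47 binding SIRPalpha after compound preincubation with SIRPalpha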
Method in brief: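 In PBS (pH 7.4) with 0.05% IGEPAL CA-630, compound is preincubated with biotin-Avi-SIRPalpha ectodomain before His-CD47 ectodomain and affinity beads are added. Light-protected room-temperature incubations; AlphaScreen readout.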

[4] = target: Parathyroid hormone/parathyroid hormone-related peptide receptor (Homo sapiens) (UniProt Q03431); assay: qHTS for PTHR1 Agonists: Optimization Screen against the NCGC LOPAC library (AID 1347079); settings: HEK293 GP2 PTHR1 GloSensor cAMP luminescence, 1 h; series mostly up to 57.1 µM;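 note: GloSensor cAMP luminescence in HEK-293 GP2 cells expressing human PTHR1 with IBMX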
Method in brief: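 HEK-293 GP2 cells, PTHR1 + GloSensor cAMP; 3000 cells/well, o/n. Luciferin + IBMX 0.5mM each (stock), 1 hr 37C. Cpd titration, 1 hr 37C. Lum after 15 min RT. Ctrl M-PTH(1-15) top 10uM.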

[5] = qHTS of pediatric cancer cell lines to identify multiple opportunities for drug repurposing: Primary screen for TC32 cells (AID 1347089); settings: TC32 Ewing sarcoma viability, CellTiter-Glo luminescence, 48 h; series mostly up to 45.8 µM; note: nearly all actives have a fitted effect of over 60% in size; note: potency is the fitted concentration of half-maximal effect
Method in brief: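 Luminescent CellTiter-Glo read-out of metabolically active TC32 cells after 48 h compound exposure. Primary: MIPE 11-point, 0.78 nM–46 µM; NPC 8-point, 0.59 nM–46 µM. Confirmatory: 11-point dilutions.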

[6] = qHTS of pediatric cancer cell lines to identify multiple opportunities for drug repurposing: Primary screen for DAOY cells (AID 1347090); settings: DAOY medulloblastoma viability, CellTiter-Glo luminescence, 48 h; series mostly up to 46 µM; note: nearly all actives have a fitted effect of over 55% in size; note: potency is the fitted concentration of half-maximal effect
Method in brief: (§1)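 Eight- or eleven-point concentration series, 48 h treatment at 37 degrees C in growth media; readout CellTiter-Glo luminescence. Potency and efficacy were taken from the concentration-response curves.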

[7] = qHTS of pediatric cancer cell lines to identify multiple opportunities for drug repurposing: Primary screen for SJ-GBM2 cells (AID 1347091); settings: SJ-GBM2 viability, CellTiter-Glo luminescence, 48 h; series mostly up to 46 µM; note: potency is the fitted concentration of half-maximal effect
Method in brief: as §1

[8] = qHTS of pediatric cancer cell lines to identify multiple opportunities for drug repurposing: Primary screen for NB-EBc1 cells (AID 1347095); settings: NB-EBc1 neuroblastoma viability, CellTiter-Glo luminescence, 48 h; series mostly up to 46 µM; note: potency is the fitted concentration of half-maximal effect
Method in brief: (§2)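 Luminescence from CellTiter-Glo served as readout of metabolically active cells after 48 h compound exposure. Titrations: MIPE 11-point, from 0.78 nM; NPC 8-point, from 0.59 nM (final). Concentration-response curves came straight from the primary screen.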

[9] = qHTS of pediatric cancer cell lines to identify multiple opportunities for drug repurposing: Primary screen for U-2 OS cells (AID 1347096); settings: U-2 OS viability, CellTiter-Glo luminescence, 48 h; series mostly up to 46 µM; note: nearly all actives have a fitted effect of over 50% in size
Method in brief: (§3)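 Cells (500-1,000/well) in growth media were settled 5 h at 37 degrees C, then given compounds for 48 h. Viability was read as CellTiter-Glo luminescence. Primary runs used MIPE at 11 points (0.78 nM-46 µM) and NPC at 8 points (0.59 nM-46 µM); follow-ups used 11 points.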

[10] = qHTS of pediatric cancer cell lines to identify multiple opportunities for drug repurposing: Primary screen for Saos-2 cells (AID 1347097); settings: Saos-2 viability, CellTiter-Glo ATP luminescence, 48 h; series mostly up to 46 µM; note: nearly all actives have a fitted effect of over 40% in size; note: potency is the fitted concentration of half-maximal effect
Method in brief: as §2

[11] = qHTS of pediatric cancer cell lines to identify multiple opportunities for drug repurposing: Primary screen for NB1643 cells (AID 1347099); settings: NB1643 neuroblastoma viability, CellTiter-Glo luminescence, 48 h; series mostly up to 46 µM; note: nearly all actives have a fitted effect of over 50% in size; note: potency is the fitted concentration of half-maximal effect
Method in brief: as §2

[12] = qHTS of pediatric cancer cell lines to identify multiple opportunities for drug repurposing: Primary screen for LAN-5 cells (AID 1347100); settings: LAN-5 neuroblastoma viability, CellTiter-Glo luminescence, 48 h; series mostly up to 46 µM; note: potency is the fitted concentration of half-maximal effect
Method in brief: as §3

[13] = qHTS of pediatric cancer cell lines to identify multiple opportunities for drug repurposing: Primary screen for BT-12 cells (AID 1347101); settings: BT-12 viability, CellTiter-Glo luminescence, 48 h; series mostly up to 57.3 µM; note: nearly all actives have a fitted effect of over 25% in size; note: potency is the fitted concentration of half-maximal effect
Method in brief: (§4)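 Cells (500-1,000/well) rested 5 h, then received compounds for 48 h; metabolically active cells were measured by CellTiter-Glo luminescence. Final concentrations spanned up to 46 µM (MIPE, 11-point) or 0.59 nM-46 µM (NPC, 8-point) in primary screens, 11-point in follow-ups.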

[14] = qHTS of pediatric cancer cell lines to identify multiple opportunities for drug repurposing: Primary screen for Rh18 cells (AID 1347102); settings: Rh18 rhabdomyosarcoma viability, CellTiter-Glo luminescence, 48 h; series mostly up to 46 µM; note: nearly all actives have a fitted effect of over 65% in size; note: potency is the fitted concentration of half-maximal effect
Method in brief: as §3

[15] = qHTS of pediatric cancer cell lines to identify multiple opportunities for drug repurposing: Primary screen for OHS-50 cells (AID 1347103); settings: OHS-50 osteosarcoma viability, CellTiter-Glo luminescence, 48 h; series mostly up to 57.3 µM; note: nearly all actives have a fitted effect of over 40% in size; note: potency is the fitted concentration of half-maximal effect
Method in brief: as §4

[16] = qHTS of pediatric cancer cell lines to identify multiple opportunities for drug repurposing: Primary screen for SK-N-SH cells (AID 1347098); settings: SK-N-SH viability, CellTiter-Glo luminescence, 48 h; series mostly up to 57 µM; note: nearly all actives have a fitted effect of over 65% in size; note: potency is the fitted concentration of half-maximal effect
Method in brief: as §4

[17] = qHTS of pediatric cancer cell lines to identify multiple opportunities for drug repurposing: Primary screen for RD cells (AID 1347104); settings: RD rhabdomyosarcoma viability, CellTiter-Glo luminescence, 48 h; series mostly up to 46 µM; note: nearly all actives have a fitted effect of over 55% in size
Method in brief: as §2

[18] = qHTS of pediatric cancer cell lines to identify multiple opportunities for drug repurposing: Primary screen for A673 cells (AID 1347092); settings: A673 Ewing sarcoma viability, CellTiter-Glo ATP luminescence, 48 h; series mostly up to 46 µM; note: nearly all actives have a fitted effect of over 45% in size; note: potency is the fitted concentration of half-maximal effect
Method in brief: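 A673 cells (500-1,000 cells/well in growth media) were pre-incubated 5 h at 37 degrees C, then exposed to compounds for 48 h. Viability was read as CellTiter-Glo luminescence; concentration-response curves came directly from the primary screen.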

[19] = qHTS of pediatric cancer cell lines to identify multiple opportunities for drug repurposing: Primary screen for SK-N-MC cells (AID 1347093); settings: SK-N-MC viability, CellTiter-Glo luminescence, 48 h; series mostly up to 46 µM; note: potency is the fitted concentration of half-maximal effect
Method in brief: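 Metabolically active cells were quantified by ATP-dependent luminescence (CellTiter-Glo, 15 min at room temperature) following 48 h treatment. Cells had been plated at 500-1,000 per well and settled for 5 h beforehand.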

[20] = qHTS of pediatric cancer cell lines to identify multiple opportunities for drug repurposing: Primary screen for BT-37 cells (AID 1347094); settings: BT-37 viability, CellTiter-Glo luminescence, 48 h; series mostly up to 57.3 µM; note: potency is the fitted concentration of half-maximal effect
Method in brief: as §2

Measured: Potency

T1 sequence (P78324 whole entry, looked up, the tested form may be a part): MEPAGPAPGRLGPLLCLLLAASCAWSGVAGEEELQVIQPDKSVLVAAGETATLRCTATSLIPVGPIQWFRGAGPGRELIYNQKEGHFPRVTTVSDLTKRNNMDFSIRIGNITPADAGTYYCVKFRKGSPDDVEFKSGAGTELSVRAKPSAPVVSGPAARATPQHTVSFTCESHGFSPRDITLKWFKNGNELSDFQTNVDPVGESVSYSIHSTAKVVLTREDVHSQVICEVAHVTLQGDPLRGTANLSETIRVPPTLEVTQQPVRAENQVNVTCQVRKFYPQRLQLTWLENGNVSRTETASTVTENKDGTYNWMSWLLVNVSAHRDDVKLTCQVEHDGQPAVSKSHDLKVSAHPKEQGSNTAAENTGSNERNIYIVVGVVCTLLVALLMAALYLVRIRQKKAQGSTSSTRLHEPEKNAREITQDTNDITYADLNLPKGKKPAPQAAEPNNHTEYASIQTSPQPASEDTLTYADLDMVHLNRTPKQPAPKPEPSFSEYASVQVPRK
T1 sequence (Q08722 whole entry, looked up, the tested form may be a part): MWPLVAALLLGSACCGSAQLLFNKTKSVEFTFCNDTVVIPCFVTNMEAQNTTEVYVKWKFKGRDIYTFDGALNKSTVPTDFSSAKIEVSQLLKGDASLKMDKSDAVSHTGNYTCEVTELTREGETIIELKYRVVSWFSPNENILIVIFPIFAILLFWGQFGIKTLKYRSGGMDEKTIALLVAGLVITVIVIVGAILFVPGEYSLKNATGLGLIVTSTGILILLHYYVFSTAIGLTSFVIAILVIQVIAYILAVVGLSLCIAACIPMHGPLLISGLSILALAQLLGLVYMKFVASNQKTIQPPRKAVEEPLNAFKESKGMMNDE
Parathyroid hormone/parathyroid hormone-related peptide receptor (Homo sapiens), sequence (Q03431 whole entry, looked up): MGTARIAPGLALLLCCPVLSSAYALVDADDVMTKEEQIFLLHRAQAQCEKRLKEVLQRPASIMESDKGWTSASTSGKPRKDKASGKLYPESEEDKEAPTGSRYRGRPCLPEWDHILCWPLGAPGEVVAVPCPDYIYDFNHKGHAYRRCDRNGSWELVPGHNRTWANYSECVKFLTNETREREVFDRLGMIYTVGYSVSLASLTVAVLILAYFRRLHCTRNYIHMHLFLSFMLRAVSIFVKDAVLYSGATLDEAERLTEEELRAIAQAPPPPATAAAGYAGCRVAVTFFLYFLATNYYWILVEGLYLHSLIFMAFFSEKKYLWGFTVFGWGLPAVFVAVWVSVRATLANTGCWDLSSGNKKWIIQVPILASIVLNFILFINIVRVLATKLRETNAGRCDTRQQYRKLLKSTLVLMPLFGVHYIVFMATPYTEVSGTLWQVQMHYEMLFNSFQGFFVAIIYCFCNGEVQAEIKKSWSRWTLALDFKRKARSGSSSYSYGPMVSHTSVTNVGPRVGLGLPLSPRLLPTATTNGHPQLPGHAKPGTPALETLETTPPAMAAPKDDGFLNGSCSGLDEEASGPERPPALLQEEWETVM

O=C(O)C1CCCN(CCC=C(c2ccccc2)c2ccccc2)C1 (stereo not drawn)
not listed: [16] | [17] | [18] | [19] | [20]
inactive: all other assays above

OCc1ccc(-c2nn(Cc3ccccc3)c3ccccc23)o1
not listed: [5] | [10] | [15] | [18] | [19] | [20]
inactive: all other assays above

CN(C)CCc1c[nH]c2ccc(CS(=O)(=O)N3CCCC3)cc12
not listed: [1] | [2] | [3] | [4] | [17]
inactive: all other assays above

CCOC(=O)[C@H](CCc1ccccc1)N[C@H]1CS[C@H](c2cccs2)CN(CC(=O)O)C1=O
inactive: [5]

O=C(O)CSCC(=O)NC1CCSC1=O (stereo not drawn)
not listed: [1] | [2] | [3] | [4]
inactive: all other assays above

CNS(=O)(=O)CCc1ccc2[nH]cc(C3CCN(C)CC3)c2c1
inactive: [1] | [2] | [3] | [6] | [9] | [10] | [14]

N[C@@H](Cc1ccc(O)c(O)c1)C(=O)O
active: [19] 18.7 µM
not listed: [5] | [11] | [17] | [18]
inactive: all other assays above

CCc1c2c(nc3ccc(OC(=O)N4CCC(N5CCCCC5)CC4)cc13)-c1cc3c(c(=O)n1C2)COC(=O)[C@]3(O)CC
active: [5] 236 nM and 739 nM | [6] 13.3 µM and 1.48 µM | [7] 1.19 µM and 590 nM | [18] 1.06 µM and 590 nM | [19] 106 nM and 105 nM | [20] 389 nM and 544 nM | [8] 1.19 µM and 332 nM | [10] 1.5 µM and 1.32 µM | [16] 7.7 µM | [11] 841 nM and 1.66 µM | [12] 1.33 µM and 372 nM | [13] 2.43 µM | [14] 18.7 µM | [15] 0.769 µM
inactive: [9]

NS(=O)(=O)c1cc2c(cc1Cl)NC(C(Cl)Cl)NS2(=O)=O (stereo not drawn)
not listed: [1] | [2] | [3] | [4]
inactive: all other assays above

C#CCN[C@@H]1CCc2ccccc21
not listed: [1] | [2] | [3] | [4]
inactive: all other assays above

CC1CC2C3CCC4=CC(=O)C=C[C@]4(C)[C@@]3(F)[C@@H](O)C[C@]2(C)[C@@]1(O)C(=O)CO (stereo partly drawn)
active: [19] 13.2 µM
not listed: [5] | [10] | [11] | [13] | [15] | [17] | [18] | [20]
inactive: all other assays above

COC(c1ccccc1)(c1ccccc1)[C@H](Oc1nc(C)cc(C)n1)C(=O)O
not listed: [1] | [2] | [3] | [4] | [15] | [17]
inactive: all other assays above

CC(=O)[C@H]1CC[C@H]2[C@@H]3CCC4=CC(=O)CC[C@]4(C)[C@H]3CC[C@]12C
inactive: [1] | [2] | [3] | [4] | [5] | [8] | [9]
active: [18] 1.18 µM | [19] 0.526 µM | [16] 12.1 µM | [11] 2.96 µM | [13] 24.3 µM

O=C(O)CCn1c2c(c3ccccc31)C[C@H](NS(=O)(=O)c1ccc(F)cc1)CC2
not listed: [1] | [2] | [3] | [4] | [17]
inactive: all other assays above

CC1=C(C(=O)O)N2C(=O)[C@@H](NC(=O)C(N)c3ccccc3)[C@H]2SC1 (stereo partly drawn)
not listed: [2] | [5] | [8] | [10] | [15] | [19]
inactive: all other assays above

Cc1nnc(C(=O)NC(C)(C)c2nc(C(=O)NCc3ccc(F)cc3)c(O)c(=O)n2C)o1
not listed: [1] | [2] | [3] | [4] | [15]
inactive: all other assays above
